TRHR agonist: qHTS for Small Molecule Agonists and Allosteric Enhancers of Human TRH Receptor: Primary Screen for Agonists | TRHR cells, calcium flux fluo-8, FDSS agonist mode | activation, % at 2 µM | 0.18% of 360,000 active; in the data active means activation above about 30%; further: 0% is about no effect
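Fluo-8-loaded TRHR cells; 10 s baseline, compound added, kinetic Ca2+ fluorescence read 1/s, agonist mode.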
HEK293 tox: qHTS of GLP-1 Receptor Inverse Agonists: Cytotox Screen | HEK293 cAMP-luciferase reporter cells, luminescence, 24 h | Potency, µM (doses to about 38.3 µM), without a hit: top-dose activity change, negative = inhibition, usual class: inhibitors | 0.13% of 410,000 active;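 further: loss of luciferase light is scored as toxicity; potency means the concentration at half of the fitted maximal effect; on the % scale 0 is the no-effect control and ±100 the full control effect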
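Step one: seed cells (200 cells/uL, DMEM with 10% Nu serum, 1% pen-strep). Step two: 12-hour incubation at 37 deg C. Step three: pin 23 nL compound, incubate 24 hr. Step four: add luciferase reagent, read luminescence 12 min later.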
GLP1R inv ag: qHTS of GLP-1 Receptor Inverse Agonists (Inhibition Mode); AID 624417, 2012; 1.6% of 410,000 active; Potency, µM (titrated, usually from 38.3 µM), for inactives: at the top dose activity change, negative = inhibition, actives largely listed as inhibitors; HEK293 GLP-1R CRE-luciferase, luminescence, 24 h; GLP-1R form is constitutively active; further: potency means the concentration at half of the fitted maximal effect; on the % scale 0 is the no-effect control and ±100 the full control effect; nearly all actives have a fitted effect of over 55% in size
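Stable HEK293 clone (constitutively active GLP-1R + cAMP-response luciferase); 200 cells/uL plated, 12 h pre-culture, compound 24 hr, 37 deg C/5% CO2; detection reagent 12 min RT; luminescence.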
PTHR1 ag: qHTS for PTHR1 Agonists: Primary Screen | Parathyroid hormone/parathyroid hormone-related peptide receptor (Homo sapiens), Q03431 | HEK293 GP2 PTHR1 cells, GloSensor cAMP luminescence, 1 h | Potency, µM (series often up to 115 µM), inactives show at the highest dose activation, actives largely listed as activators | 0.075% of 410,000 active | AID 743266, 2014; further: potency means the concentration at half of the fitted maximal effect; nearly all actives have a fitted effect of over 55% in size
Target sequence (Q03431 whole entry, looked up): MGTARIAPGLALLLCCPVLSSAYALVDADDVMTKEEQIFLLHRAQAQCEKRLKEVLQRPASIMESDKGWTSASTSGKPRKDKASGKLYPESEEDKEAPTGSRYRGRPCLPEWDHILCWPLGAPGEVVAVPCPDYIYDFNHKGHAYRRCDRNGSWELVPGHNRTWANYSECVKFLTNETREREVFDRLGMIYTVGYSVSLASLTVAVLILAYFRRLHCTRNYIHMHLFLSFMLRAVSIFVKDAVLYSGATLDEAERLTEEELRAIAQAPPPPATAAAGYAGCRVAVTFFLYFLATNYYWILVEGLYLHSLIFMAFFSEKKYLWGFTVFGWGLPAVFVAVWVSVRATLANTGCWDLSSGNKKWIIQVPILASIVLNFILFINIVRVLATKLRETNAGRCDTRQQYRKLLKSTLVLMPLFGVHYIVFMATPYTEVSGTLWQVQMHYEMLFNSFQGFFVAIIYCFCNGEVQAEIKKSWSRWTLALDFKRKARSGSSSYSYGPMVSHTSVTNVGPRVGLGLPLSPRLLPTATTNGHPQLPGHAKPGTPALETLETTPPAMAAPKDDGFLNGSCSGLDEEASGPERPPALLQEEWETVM
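HEK-293-derived GP2 cells expressing PTHR1 and a GloSensor cAMP reporter, 3,000/well, plated overnight, given luciferin plus IBMX (each 0.5 mM as added) for 1 h at 37 °C, then compound for 1 h at 37 °C. Luminescence was read after 15 min at room temperature.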
GLP1R ag: qHTS of GLP-1 Receptor Agonists | Glucagon-like peptide 1 receptor (Homo sapiens), P43220 | HEK293 GLP-1R CRE-luciferase, luminescence, 4-6 h; cells express a hypersensitive GLP-1R form | Potency, µM (top dose mostly 45.6 µM), without a hit: at the highest dose activation, hits mostly activators | 0.007% of 380,000 active | AID 624172, 2012; further: potency means the concentration at half of the fitted maximal effect; % of control where 0% means no effect
TRHR enhancer: qHTS for Small Molecule Agonists and Allosteric Enhancers of Human TRH Receptor: Primary Screen for Enhancers | TRHR cells, fluo-8 calcium fluorescence, EC20 TRH enhancement | enhancement, % at 2 µM | 0.66% of 360,000 active | AID 493056, 2011; in the data active means enhancement above about 30%; further: 0% is about no effect
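TRHR-expressing cells loaded with fluo-8 calcium dye were read kinetically (ex 480/em 530) during compound addition, then stimulated with an EC20 of TRH (10 nM final). Enhancement of the Gq-mediated intracellular calcium response was scored.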
The depositor's hits bear a star; i = inactive; ? = inconclusive; nt = not tested or not shown; [ ] = another dose, or the depositor's remark. An excerpt weighted towards active compounds, which were near 2.4% of everything screened. Unless noted, the call rests on the fitted dose curve; in most records, active means well fitted curve in the direction sought with a large enough effect; inconclusive means small, poorly fitted or top-dose-only effect, or another doubt; inactive means no such curve, though single readings can be large; an effect the other way counts as inactive or inconclusive.

SMILES	TRHR agonist	HEK293 tox	GLP1R inv ag	PTHR1 ag	GLP1R ag	TRHR enhancer
O=C(/C=C/c1ccc2c(c1)OCO2)NCCSCc1c(Cl)cccc1Cl	-1	0%	10µM*	-4%	-1%	-7
Cc1cc(NC(=O)c2sc(Nc3cccc(C(F)(F)F)c3)nc2N)no1	0	8%	5µM*	-16%[57.5 µM]	0%	1
O=C(Oc1cccc2cccnc12)c1cccc(N2C(=O)C3C4CCC(C4)C3C2=O)c1 (configuration not stated)	1	2.5µM*	2.8µM*	5%	1%	8
Clc1ccc(-c2nnnn2-c2ccc(Cl)c(Cl)c2)cc1Cl	1	8%	?	-24%[57.5 µM]	-2%	0
Cc1ccccc1C(=O)N1CCC(C(=O)Nc2nccs2)CC1	0	-16%	-10%	i	3%	-1
COCCn1c(C)cc(C(=O)CSc2nnnn2C2CCCC2)c1C	0	-1%	2.2µM*	-13%	-30%	-9
CC(C)CNS(=O)(=O)c1ccc(CCC(=O)Nc2cc(Cl)ccc2Oc2ccccc2)cc1	2	4%	13µM*	-8%	3%	-5
CCOc1c(Cl)cc(C(=O)N(Cc2ccc(N(C)C)cc2)Cc2ccco2)cc1Cl	0	0%	-11%	-6%	nt	-4
CC(C)(C)c1ccc(C(=O)NC2(C(F)(F)F)NC(=O)N(CCc3ccccc3)C2=O)cc1 (configuration not stated)	-1	-32%	13µM*	-30%	-5%	0
O=C(N/N=C/C1=C(N2CCOCC2)C(=C\c2ccccc2)/CC1)Nc1ccccc1	-1	-10%	-1%	i	3%	13
O=C(C[C@H]1C[C@H](C(=O)N2CCCCC2)[C@@]2(CCc3ccccc3)c3[nH]c4cc(-c5ccco5)ccc4c3CCN2C1=O)NCc1ccco1	nt	-7%	8.9µM*	-10%	-2%	nt
NC(=S)N=Nc1c(O)n(Cc2ccccc2)c2ccccc12	-1	?	?	i	-1%	-4
O=[N+]([O-])c1ccc(CSc2nnc(Cc3ccccc3)n2-c2ccc(F)cc2)cc1	1	-26%	10µM*	i	23%	-12
O=C1c2ccccc2C2(c3cc(C(F)(F)F)cc(C(F)(F)F)c3)NCCN12 (configuration not stated)	1	-15%	10µM*	i	20%	-3
COc1ccccc1C1CC(c2c(-c3ccccc3)c3cc(Cl)ccc3[nH]c2=O)=NN1S(C)(=O)=O (configuration not stated)	-1	-23%	10µM*	-11%[57.5 µM]	-6%	8
CCN1CCN(Cc2c(C)[nH]c3ccc(OC)cc3c2=O)CC1	0	-1%	-2%	i	-20%	2
CC1CC(C)CN(S(=O)(=O)c2ccc(C(C)(C)C)cc2)C1 (configuration not stated)	0	4%	2µM*	-38%	8%	-12
COc1ccc(-c2cc(CCCC(=O)N3CCN(c4ccc(OC)cc4)CC3)no2)cc1	0	2%	-17%	-40%	-2%	-3
CCOC(=O)C1(CCOc2ccccc2)CCN(Cc2nccn2CC)CC1	0	?	10µM*	-9%	20%	2
CCOC(=O)C1=CN(Cc2cccc(F)c2)S(=O)(=O)N(C)C1c1ccc(F)c(Cl)c1 (configuration not stated)	nt	1%	10µM*	-4%	0%	nt
